{"source": "ChEMBL document CHEMBL3988442", "about": "“University of Dundee, Small-Polar-MMV Screening Library” (2021)", "molecular_target": "T1, Methionyl-tRNA synthetase, putative (Leishmania donovani (strain BPK282A1)) (UniProt E9BF75)", "T1 sequence (whole entry)": "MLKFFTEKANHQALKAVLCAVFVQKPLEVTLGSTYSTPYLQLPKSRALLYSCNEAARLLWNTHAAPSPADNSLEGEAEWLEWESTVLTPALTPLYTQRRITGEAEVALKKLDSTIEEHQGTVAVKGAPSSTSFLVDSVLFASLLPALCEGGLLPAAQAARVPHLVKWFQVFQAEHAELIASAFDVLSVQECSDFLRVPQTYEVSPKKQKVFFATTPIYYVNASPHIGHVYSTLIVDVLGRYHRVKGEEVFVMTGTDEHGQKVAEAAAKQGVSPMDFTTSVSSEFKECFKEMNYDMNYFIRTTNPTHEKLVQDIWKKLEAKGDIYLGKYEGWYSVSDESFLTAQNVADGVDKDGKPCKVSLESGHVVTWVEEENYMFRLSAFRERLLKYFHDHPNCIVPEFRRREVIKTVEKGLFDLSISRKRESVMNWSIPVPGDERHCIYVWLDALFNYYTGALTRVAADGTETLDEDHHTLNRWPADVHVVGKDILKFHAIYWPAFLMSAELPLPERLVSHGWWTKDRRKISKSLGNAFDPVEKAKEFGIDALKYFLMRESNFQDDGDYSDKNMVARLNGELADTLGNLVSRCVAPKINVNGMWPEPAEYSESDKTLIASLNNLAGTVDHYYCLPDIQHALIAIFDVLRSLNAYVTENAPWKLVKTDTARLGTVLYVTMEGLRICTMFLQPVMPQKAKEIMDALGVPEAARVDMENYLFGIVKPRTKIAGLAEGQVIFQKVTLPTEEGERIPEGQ", "experiment": "Leishmania donovani Methionine tRNA synthetase (LdMetRS):v7. Dose response assay", "assay_type": "functional", "set-up": "conc 80 nM, time 150 minutes", "data": [{"compound": "NC1CCN(C2CCN(c3ccc(-c4ccco4)cc3)CC2)CC1", "values": [{"measurement": "PXC50", "setting": "MAX_EFFECT 34.50087566", "result": "< 4"}, {"measurement": "PXC50", "setting": "MAX_EFFECT 44.89795918", "result": "< 4"}, {"measurement": "PXC50", "setting": "MAX_EFFECT 51.44927536", "result": "< 4"}]}, {"compound": "Cn1ncc2c(Nc3ccc(F)c(F)c3)nc(NCCO)nc21", "values": [{"measurement": "PXC50", "setting": "MAX_EFFECT 4.750593824", "result": "< 4"}, {"measurement": "PXC50", "setting": "MAX_EFFECT 5.660377358", "result": "< 4"}, {"measurement": "PXC50", "setting": "MAX_EFFECT 14.59227468", "result": "< 4"}]}, {"compound": "c1cc(-c2ccc3c(c2)CCC32CCN(c3nncs3)CC2)co1", "values": [{"measurement": "PXC50", "setting": "BOTTOM 1.725579768, HILLSLOPE 1.730442881, MAX_EFFECT 81.97573657, TOP 100.0", "result": 4.31}, {"measurement": "PXC50", "setting": "BOTTOM 2.845642281, HILLSLOPE 1.539467031, MAX_EFFECT 93.05555556, TOP 100.0", "result": 4.55}, {"measurement": "PXC50", "setting": "BOTTOM 5.084669568, HILLSLOPE 1.629318142, MAX_EFFECT 90.60402685, TOP 100.0", "result": 4.52}]}, {"compound": "O=C(CCNC(=O)c1ccccc1F)NCCNc1cccnc1", "values": [{"measurement": "PXC50", "setting": "MAX_EFFECT 3.623188406", "result": "< 4"}, {"measurement": "PXC50", "setting": "MAX_EFFECT 4.761904762", "result": "< 4"}, {"measurement": "PXC50", "setting": "MAX_EFFECT 5.779334501", "result": "< 4"}]}, {"compound": "Cn1ncc2c(NCCO)nc(Nc3cccc(O)c3)nc21", "values": [{"measurement": "PXC50", "setting": "MAX_EFFECT 5.386416862", "result": "< 4"}, {"measurement": "PXC50", "setting": "MAX_EFFECT 6.072106262", "result": "< 4"}, {"measurement": "PXC50", "setting": "MAX_EFFECT 8.167770419", "result": "< 4"}]}, {"compound": "Cn1ccnc1CN(CCO)C(=O)C1CCN(C(=O)C2CC2)CC1", "values": [{"measurement": "PXC50", "setting": "MAX_EFFECT 3.401360544", "result": "< 4"}, {"measurement": "PXC50", "setting": "MAX_EFFECT 4.347826087", "result": "< 4"}, {"measurement": "PXC50", "setting": "MAX_EFFECT 10.33274956", "result": "< 4"}]}, {"compound": "OCCNc1nc(Nc2cccc(C(F)(F)F)c2)nc2ccsc12", "values": [{"measurement": "PXC50", "setting": "MAX_EFFECT 27.65957447", "result": "< 4"}, {"measurement": "PXC50", "setting": "MAX_EFFECT 37.44493392", "result": "< 4"}, {"measurement": "PXC50", "setting": "MAX_EFFECT 44.00826446", "result": "< 4"}]}, {"compound": "Cn1ncc2c(NCC(C)(C)O)nc(Nc3ccc(F)c(F)c3)nc21", "values": [{"measurement": "PXC50", "setting": "BOTTOM 2.756167144, HILLSLOPE 0.998486082, MAX_EFFECT 82.64150943, TOP 95.06215472", "result": 4.8}, {"measurement": "PXC50", "setting": "BOTTOM -1.483509386, HILLSLOPE 0.96789371, MAX_EFFECT 77.86259542, TOP 87.31089032", "result": 4.95}, {"measurement": "PXC50", "setting": "BOTTOM -2.002010489, HILLSLOPE 0.709003451, MAX_EFFECT 80.70175439, TOP 108.677252", "result": 4.69}]}, {"compound": "O=S(=O)(NCCSc1nccn1C1CC1)c1ccccc1", "values": [{"measurement": "PXC50", "setting": "MAX_EFFECT 2.721088435", "result": "< 4"}, {"measurement": "PXC50", "setting": "MAX_EFFECT 2.898550725", "result": "< 4"}, {"measurement": "PXC50", "setting": "MAX_EFFECT 8.23117338", "result": "< 4"}]}, {"compound": "COc1ccc(Oc2nccc3occc23)cc1CN1CCCC1", "values": [{"measurement": "PXC50", "setting": "BOTTOM 5.268776127, HILLSLOPE 1.354854137, MAX_EFFECT 57.61821366, TOP 100.0", "result": 4.06}, {"measurement": "PXC50", "setting": "BOTTOM -7.168939731, HILLSLOPE 0.901042745, MAX_EFFECT 51.70068027, TOP 100.0", "result": 4.08}, {"measurement": "PXC50", "setting": "BOTTOM -7.793188509, HILLSLOPE 1.286586052, MAX_EFFECT 52.89855072, TOP 100.0", "result": 4.09}]}, {"compound": "Cc1cc(Nc2nc(NCCO)c3cnn(C)c3n2)cc(C(F)(F)F)c1", "values": [{"measurement": "PXC50", "setting": "MAX_EFFECT 17.18061674", "result": "< 4"}, {"measurement": "PXC50", "setting": "MAX_EFFECT 18.76208897", "result": "< 4"}, {"measurement": "PXC50", "setting": "MAX_EFFECT 22.9338843", "result": "< 4"}]}, {"compound": "Cc1cc(C)n(-c2nc(N3CCCC(O)C3)c3c4c(sc3n2)CCCC4)n1", "note": "(stereo unspecified)", "values": [{"measurement": "PXC50", "setting": "MAX_EFFECT 1.492537313", "result": "< 4"}, {"measurement": "PXC50", "setting": "MAX_EFFECT 6.004140787", "result": "< 4"}, {"measurement": "PXC50", "setting": "MAX_EFFECT 6.832298137", "result": "< 4"}, {"measurement": "PXC50", "setting": "MAX_EFFECT 7.036247335", "result": "< 4"}]}, {"compound": "CN(c1cccc(F)c1)c1nc(NCCO)c2cnn(C)c2n1", "values": [{"measurement": "PXC50", "setting": "MAX_EFFECT 8.142493639", "result": "< 4"}, {"measurement": "PXC50", "setting": "MAX_EFFECT 9.649122807", "result": "< 4"}, {"measurement": "PXC50", "setting": "MAX_EFFECT 12.83018868", "result": "< 4"}]}, {"compound": "CC(C)C[C@H](N)COc1cccc(F)c1Oc1ccc(Cl)cc1", "values": [{"measurement": "PXC50", "setting": "BOTTOM 2.189725924, HILLSLOPE 1.340429131, MAX_EFFECT 78.50287908, TOP 100.0", "result": 4.39}, {"measurement": "PXC50", "setting": "BOTTOM 6.665693755, HILLSLOPE 1.000390525, MAX_EFFECT 63.08724832, TOP 89.83359252", "result": 4.34}, {"measurement": "PXC50", "setting": "BOTTOM 8.555350196, HILLSLOPE 1.300138335, MAX_EFFECT 82.32235702, TOP 100.0", "result": 4.4}, {"measurement": "PXC50", "setting": "BOTTOM 9.084234051, HILLSLOPE 1.282962904, MAX_EFFECT 79.16666667, TOP 100.0", "result": 4.36}, {"measurement": "PXC50", "setting": "BOTTOM -2.40342641, HILLSLOPE 1.582156808, MAX_EFFECT 66.8261563, TOP 100.0", "result": 4.18}]}, {"compound": "NCC1Cc2cc(-c3nccc(N4CCC(O)CC4)n3)cc(F)c2O1", "note": "(stereo unspecified)", "values": [{"measurement": "PXC50", "setting": "BOTTOM 4.57074024, HILLSLOPE 1.301030074, MAX_EFFECT 74.63768116, TOP 104.4144526", "result": 4.29}, {"measurement": "PXC50", "setting": "BOTTOM 7.212229631, HILLSLOPE 1.389029539, MAX_EFFECT 78.85304659, TOP 100.0", "result": 4.36}, {"measurement": "PXC50", "setting": "BOTTOM 8.369250909, HILLSLOPE 1.751405643, MAX_EFFECT 88.77887789, TOP 100.0", "result": 4.37}]}, {"compound": "Cn1ncc2c(NCCCO)nc(Nc3ccc(F)c(F)c3)nc21", "values": [{"measurement": "PXC50", "setting": "BOTTOM 3.669470718, HILLSLOPE 1.210805745, MAX_EFFECT 80.79625293, TOP 84.65096449", "result": 5.1}, {"measurement": "PXC50", "setting": "BOTTOM -1.663315364, HILLSLOPE 0.981462858, MAX_EFFECT 92.22222222, TOP 100.0", "result": 4.94}, {"measurement": "PXC50", "setting": "BOTTOM -4.044672009, HILLSLOPE 0.90681659, MAX_EFFECT 92.93598234, TOP 107.9137749", "result": 4.87}]}, {"compound": "Cn1ncc2c(N3CCOCC3)nc(Nc3ccc(F)c(F)c3)nc21", "values": [{"measurement": "PXC50", "setting": "BOTTOM 9.319609168, HILLSLOPE 1.297043796, MAX_EFFECT 53.57833656, TOP 67.28849304", "result": 5.29}, {"measurement": "PXC50", "setting": "MAX_EFFECT 10.12396694", "result": "< 4"}, {"measurement": "PXC50", "setting": "MAX_EFFECT 42.73127753", "result": "< 4"}]}, {"compound": "CCN(CC)c1ccc2ccc(C(=O)N3CCCCO3)cn12", "values": [{"measurement": "PXC50", "setting": "BOTTOM -0.620934572, HILLSLOPE 1.091774088, MAX_EFFECT 59.15492958, TOP 100.0", "result": 4.06}, {"measurement": "PXC50", "setting": "BOTTOM -3.857934484, HILLSLOPE 1.704145188, MAX_EFFECT 56.25, TOP 100.0", "result": 4.39}, {"measurement": "PXC50", "setting": "MAX_EFFECT 43.85964912", "result": "< 4"}, {"measurement": "PXC50", "setting": "MAX_EFFECT 47.96296296", "result": "< 4"}]}, {"compound": "CN(C)c1nc(Nc2ccc(F)c(F)c2)nc2c1cnn2C", "values": [{"measurement": "PXC50", "setting": "BOTTOM 0.0, HILLSLOPE 0.943271721, MAX_EFFECT 54.1567696, TOP 49.71942024", "result": 6.12}, {"measurement": "PXC50", "setting": "BOTTOM 0.0, HILLSLOPE 1.040792015, MAX_EFFECT 59.65665236, TOP 50.11386445", "result": 6.1}, {"measurement": "PXC50", "setting": "BOTTOM 0.0, HILLSLOPE 1.064354186, MAX_EFFECT 50.0967118, TOP 49.52260288", "result": 6.2}]}]}
